The campaign covered roughly 16,000 compounds. About 5,700 (36%) were called active. Another 24% or so got no clear call; they are omitted. The call rests on the fitted dose curve; in most records, active means well fitted curve in the direction sought with a large enough effect; inconclusive means small, poorly fitted or top-dose-only effect, or effect the other way; inactive means no such curve, though single readings can be large or run the other way. The list shows a part of the results.
These molecules were tested against Cytochrome P450 1A2 (Homo sapiens) (UniProt P05177) (assay: Cytochrome panel assay with activity outcomes). Details: recombinant CYP, pro-luciferin dealkylation, luminescence, p450-cyp1a2; series mostly up to 57.1 µM.
On the % scale 0 is the no-effect control and ±100 the full control effect.

Chain of Cytochrome P450 1A2 (Homo sapiens) (P05177 whole entry, looked up): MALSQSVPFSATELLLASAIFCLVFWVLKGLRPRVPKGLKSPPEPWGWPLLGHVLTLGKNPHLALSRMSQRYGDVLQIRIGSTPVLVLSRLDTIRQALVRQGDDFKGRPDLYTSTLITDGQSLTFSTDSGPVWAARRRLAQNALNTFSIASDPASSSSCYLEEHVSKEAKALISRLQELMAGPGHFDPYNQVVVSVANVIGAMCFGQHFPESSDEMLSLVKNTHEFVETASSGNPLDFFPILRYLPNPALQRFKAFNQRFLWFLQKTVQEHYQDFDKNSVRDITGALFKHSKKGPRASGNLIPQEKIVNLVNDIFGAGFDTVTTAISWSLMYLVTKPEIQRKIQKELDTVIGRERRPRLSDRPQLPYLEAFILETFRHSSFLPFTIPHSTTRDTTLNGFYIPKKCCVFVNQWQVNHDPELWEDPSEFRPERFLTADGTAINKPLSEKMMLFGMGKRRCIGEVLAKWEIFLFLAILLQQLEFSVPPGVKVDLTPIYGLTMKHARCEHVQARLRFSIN

Q: With `CCOC(=O)c1c(NC(=S)Nc2ccccc2)sc2c1CCN(CCc1ccccc1)C2` as the molecule, how does the AC50 read?
A: 15.8 µM (active)

Q: How did the AC50 turn out when `Cc1noc(C)c1C(=O)N1CCC[C@@]2(CCN(c3ncccn3)C2)C1` was run?
A: inactive

Q: For `N#CCCn1c(=O)c(-c2ccc(Cl)cc2)nc2cnc(OCc3ccccc3)nc21`, which AC50 is on record?
A: 2 µM (active)

Q: Which AC50 does the source give for `CC(C)CCOc1ccc(NC(=O)C2OC3OC(C)(C)OC3C3OC(C)(C)OC23)cc1` (stereo not drawn) here?
A: inactive

Q: How did the AC50 turn out when `Cc1ncc([N+](=O)[O-])n1CC(C)O` (stereo not drawn) was run?
A: inactive

Q: With `CCOC(=O)C1CCCN(C(=O)/C=C/c2cccc([N+](=O)[O-])c2)C1` (stereo not drawn) as the molecule, how does the AC50 read?
A: 11.2 µM (active)

Q: With `CC(=O)N1CCC2(CC1)CCN(c1ccc(-c3ccccc3)cc1)CC2` as the molecule, how does the AC50 read?
A: 10 µM (active)

Q: For `COC(=O)N1CCC2(CC1)CN(c1cccc(-c3ccccc3)c1)C2`, which AC50 is on record?
A: inactive

Q: For `CCCSc1nc(NCc2ccco2)c2c3c(sc2n1)COC(C)(C)C3`, which AC50 is on record?
A: 0.794 µM (active)

Q: For `CCC(C)[C@H](NC(=O)NC1CCN(Cc2ccccc2)CC1)C(=O)OC` (stereo partly drawn), which AC50 is on record?
A: inactive

Q: How did the AC50 turn out when `COc1cccc(Nc2ncc3nc(C)c(=O)n(-c4ccccc4)c3n2)c1` was run?
A: 5.01 µM (active)

Q: For `Clc1ccc(Cl)c(Nc2ccnc(SCc3ccccc3)n2)c1`, which AC50 is on record?
A: 0.501 µM (active)

Q: Which AC50 does the source give for `COc1ccc(N(CC(=O)NN=C2CCCC2)S(=O)(=O)c2ccccc2)cc1` here?
A: inactive

Q: With `O=S(=O)(c1ccccc1)N1CCC[C@@]2(CCN(C(c3ccccc3)c3ccccc3)C2)C1` as the molecule, how does the AC50 read?
A: inactive

Q: `COc1cccc(C2=CC(c3ccccc3)n3nnnc3N2)c1` (stereo not drawn) was tested. Which AC50 did it give?
A: 1.12 µM (active)

Q: Which AC50 does the source give for `NC(=O)NC(=O)CSc1nnc(-c2ccco2)n1Cc1ccccc1` here?
A: inactive

Q: For `FC(F)(F)c1ccccc1-c1nccc(NCc2cccs2)n1`, which AC50 is on record?
A: 1.26 µM (active)

Q: Which AC50 does the source give for `O=S(=O)(c1cnccc1N1CCN(/N=C/c2ccccc2)CC1)N1CCCCC1` here?
A: inactive

Q: `O=[N+]([O-])/C=C\c1cc2ccccc2[nH]1` was tested. Which AC50 did it give?
A: 1.26 µM (active)

Q: `O=C(c1cnccn1)N1CCC[C@@]2(CCN(c3ncccn3)C2)C1` was tested. Which AC50 did it give?
A: inactive

Q: Which AC50 does the source give for `OCCNc1nc(NCCC2=CCCCC2)nc(N2CCOCC2)n1` here?
A: 0.708 µM (active)

Q: For `CCOc1ccc(C(CC(=O)O)NC(=O)COc2ccccc2)cc1` (stereo not drawn), which AC50 is on record?
A: inactive

Q: Which AC50 does the source give for `CCC(C)NS(=O)(=O)c1ccc(NC(=O)CCC2CCCCC2)cc1` (stereo not drawn) here?
A: inactive

Q: Which AC50 does the source give for `S=C1NC2=C(C(c3ccc(Br)cc3)N1)N1CCC2CC1` (stereo not drawn) here?
A: inactive

Q: With `O=C1CSc2ccc(C(=O)NCCC3=CCCCC3)cc2N1` as the molecule, how does the AC50 read?
A: 3.16 µM (active)

Q: How did the AC50 turn out when `O=C(NCCCN1CCC(Cc2ccccc2)CC1)C1CCN(S(=O)(=O)N2CCOCC2)CC1` was run?
A: inactive

Q: `CCCN1C2=NCCCN2c2ccccc21` was tested. Which AC50 did it give?
A: inactive

Q: Which AC50 does the source give for `CCOc1ccc(-n2cc(C(=O)NCc3ccco3)c3cc(OC)c(OC)cc3c2=O)cc1` here?
A: inactive

Q: Which AC50 does the source give for `O=C(Nc1cccc(F)c1)N1CC2(CCN(C(=O)c3csnn3)CC2)C1` here?
A: inactive

Q: `O=C(Cc1ccccc1)NCCSCc1ccc(Cl)cc1` was tested. Which AC50 did it give?
A: 7.08 µM (active)

Q: How did the AC50 turn out when `COC(=O)N1CCC2(CC1)CN(C(=O)Nc1cccc(F)c1)C2` was run?
A: inactive

Q: Which AC50 does the source give for `COC(=O)c1c(NC(C)=O)sc(Cc2ccccc2)c1C` here?
A: 1.58 µM (active)

Q: With `COc1ccc(NC(=O)N2CC3(CCN(C(=O)c4ccco4)CC3)C2)cc1` as the molecule, how does the AC50 read?
A: inactive

Q: With `Cc1ccc(-n2c3c(c(=O)[nH]c2=O)C(C(F)(F)F)(C(F)(F)F)NC(=O)N3)cc1` as the molecule, how does the AC50 read?
A: inactive

Q: Which AC50 does the source give for `CSc1ccc2c(c1)[C@H](N1CCN(C)CC1)Cc1ccccc1S2` here?
A: 31.6 µM (active)

Q: How did the AC50 turn out when `COCC(=O)N1CCC2(CC1)CCN(C(=O)Nc1cccc(F)c1)CC2` was run?
A: inactive

Q: For `COCC(=O)N1CCC2(CC1)CCN(C(=O)Nc1ccc(OC)cc1)CC2`, which AC50 is on record?
A: inactive

Q: `CCCCN1C(=O)C(NC(=O)CC(C)C)(C(F)(F)F)C2=C1CC(C)(C)CC2=O` (stereo not drawn) was tested. Which AC50 did it give?
A: inactive

Q: `CN(Cc1ccco1)c1cc(-c2cccnc2)ncn1` was tested. Which AC50 did it give?
A: 0.316 µM (active)

Q: How did the AC50 turn out when `Cn1cnnc1SCC(=O)n1c2ccccc2c2ccccc21` was run?
A: 0.0501 µM (active)

Q: `CCOc1[nH]n(-c2ccccc2)c(=O)c1C=Nc1ccc(Cl)cc1` was tested. Which AC50 did it give?
A: 2 µM (active)

Q: With `O=c1[nH]ncn2cccc12` as the molecule, how does the AC50 read?
A: inactive

Q: For `C[C@H](N)CCCC(C)(C)O`, which AC50 is on record?
A: inactive

Q: Which activity, negative = inhibition does the source give for `COc1ccc(-c2cnnc(CCCn3ccnc3-c3ccccc3)n2)cc1` here?
A: -12.1% [at 11.4 µM] (inactive)

Q: For `O=C(c1cccc(F)c1)N1CCC2(CC1)CN(Cc1ccccc1)C2`, which AC50 is on record?
A: inactive

Q: With `Cc1nc2ccccc2n1CC(=O)N/N=C\c1ccccn1` as the molecule, how does the AC50 read?
A: inactive

Q: Which AC50 does the source give for `CC1CCCC(n2c(=S)[nH]c3ccccc3c2=O)C1C` (stereo not drawn) here?
A: 7.08 µM (active)

Q: How did the activity, negative = inhibition turn out when `O=C1c2ccccc2C(=O)N1C[C@]1(C(=O)O)NCCS1(=O)=O` was run?
A: -5.5% [at 2.29 µM] (inactive)

Q: Which AC50 does the source give for `COc1ccc2[nH]cc(CCNc3ncncc3-c3c(C)noc3C)c2c1` here?
A: 12.6 µM (active)

Q: Which AC50 does the source give for `COC(=O)N1CCC2(CC1)CN(c1ccncc1)C2` here?
A: inactive

Q: `Cc1ccc(NC(=O)C2C3CCCC2C3c2ccccc2)cc1C` (stereo not drawn) was tested. Which AC50 did it give?
A: inactive

Q: How did the AC50 turn out when `CN1CCN(c2ncnc3ccc(-c4ccccc4C#N)cc23)CC1` was run?
A: 3.16 µM (active)

Q: How did the AC50 turn out when `N#CCCn1c(=O)c(-c2cccs2)nc2cnc(Oc3cccc(Cl)c3)nc21` was run?
A: 3.16 µM (active)

Q: For `O=C(O)CCC(O)=C1S(=O)(=O)OCCOS1(=O)=O`, which activity, negative = inhibition is on record?
A: -21.5% [at 11.4 µM] (inactive)

Q: With `COc1cccc(/C=N/NC(=O)C(=O)NCc2cccnc2)c1` as the molecule, how does the AC50 read?
A: inactive

Q: With `CCCCNC(=O)NC1C(NC(=O)NCCCC)N(C)C(=O)N1C` (stereo not drawn) as the molecule, how does the AC50 read?
A: inactive

Q: Which AC50 does the source give for `C/C=C\C(=O)N(CC)c1ccccc1C` here?
A: inactive

Q: Which AC50 does the source give for `Cc1ccc(S(=O)(=O)CC(O)CN2CCCC2=O)cc1` (stereo not drawn) here?
A: inactive

Q: With `C[C@@H]1C[C@H]2[C@H]3C[C@@H](F)C4=CC(=O)C=C[C@]4(C)[C@@]3(Cl)[C@@H](O)C[C@@]2(C)[C@@H]1C(=O)COC(=O)C(C)(C)C` as the molecule, how does the AC50 read?
A: inactive

Q: `NCC[C@H]1CCC[C@H](CCN)N1` was tested. Which AC50 did it give?
A: inactive

Q: `N[C@H](CCC(=O)N[C@H](CSN=O)C(=O)NCC(=O)O)C(=O)O` was tested. Which AC50 did it give?
A: inactive

Q: Which AC50 does the source give for `Cc1ccccc1OCCCN1CCCC1` here?
A: inactive

Q: How did the AC50 turn out when `N#CC(c1ccccn1)(c1ncc(C(F)(F)F)cc1Cl)N1CCOCC1` (stereo not drawn) was run?
A: inactive

From PubChem BioAssay AID1851 (National Center for Advancing Translational Sciences (NCATS), 2009)
